This is a sample that favours compounds with a hit; in the whole collection about 4.7% have one here.
SARS 3CLpro inh: SARS-CoV 3CLpro protease inhibition; P0C6X7; recombinant SARS-CoV 3CLpro, quenched FRET peptide cleavage; inhibition, % at 6 µM; 0.14% of 290,000 active; in the data active = inhibition above about 12%
Mtb FBA inh: inhibitors of M. tuberculosis fructose-bisphosphate aldolase. 2.3% of 360,000 active. P9WQA3. purified M. tuberculosis FBA, fluorescence read-out. AID 588726. inhibition, % at 1 µM; in the data active = inhibition above about 27%
Target sequence (P9WQA3 whole entry, looked up): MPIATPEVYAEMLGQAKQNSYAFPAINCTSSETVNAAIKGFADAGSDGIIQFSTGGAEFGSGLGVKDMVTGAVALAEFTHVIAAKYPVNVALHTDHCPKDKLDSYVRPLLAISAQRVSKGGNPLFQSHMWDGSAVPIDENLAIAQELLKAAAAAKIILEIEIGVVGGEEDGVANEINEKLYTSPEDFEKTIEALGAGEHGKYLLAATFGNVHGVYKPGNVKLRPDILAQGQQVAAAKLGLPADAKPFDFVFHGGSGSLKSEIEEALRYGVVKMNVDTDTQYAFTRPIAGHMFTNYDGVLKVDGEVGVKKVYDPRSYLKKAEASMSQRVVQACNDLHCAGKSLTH
CCHF vOTU inh: blocks the CCHF virus ovarian tumor domain protease; CCHFV vOTU protease, Pep-AMC fluorescence; inhibition, % at 11.5 µM; 0.55% of 370,000 active; AID 651958
RecA intein inh: inhibitors of M. tuberculosis RecA intein splicing | P9WHJ3 | cell-free RecA intein splicing, fluorescence | inhibition, % (test concentration not listed) | 0.75% of 290,000 active | AID 2221; in the data active = inhibition above about 30%
GDH-TPI inh: GDH-TPI coupled enzyme inhibition counter-screen; inhibition, % at 4.8 µM; GDH-TPI coupled enzyme counterscreen, NADH absorbance; 1.2% of 360,000 active; AID 588335
DUSP3 inh: blocks human VHR1 dual specificity phosphatase; recombinant VHR phosphatase, pNPP absorbance; inhibition, % at 13.3 µM; 0.52% of 290,000 active; in the data active = inhibition above about 50%
Target sequence (P51452 whole entry, looked up): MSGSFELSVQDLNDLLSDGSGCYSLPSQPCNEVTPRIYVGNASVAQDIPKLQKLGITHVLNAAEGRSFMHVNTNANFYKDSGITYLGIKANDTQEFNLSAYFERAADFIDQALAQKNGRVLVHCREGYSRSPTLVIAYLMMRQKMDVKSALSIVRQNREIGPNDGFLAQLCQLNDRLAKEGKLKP
Hits are given with their value; - = inactive; . = not tested or not shown; + = active, no number. Cut-off read from the data, not from the text of the source, unless noted: active = inhibition above about 30%; inactive = the rest.

SMILES	SARS 3CLpro inh	Mtb FBA inh	CCHF vOTU inh	RecA intein inh	GDH-TPI inh	DUSP3 inh
CC(C)CC(C(=O)NC1CCCCC1)N(Cc1ccccc1)C(=O)c1snc(C(N)=O)c1N (stereo unspecified)	-	-	-	-	-	58
CCc1noc(C)c1C(=O)Nc1ccc(C(F)(F)F)cc1	-	-	-	-	-	-
COc1cccc(CNC(=O)C2CCCN(S(=O)(=O)c3c(C)noc3/C=C/N(C)C)C2)c1 (stereo unspecified)	-	-	-	-	34	-
N#Cc1ccc(NC(=O)OC2CC3CC2[C@H]2CCCCN2C3)cc1 (stereo partly specified)	.	.	-	.	.	.
CC(C)CCN1C(=O)c2ccc(-c3nc4ccccc4c(=O)o3)cc2C1=O	-	-	-	-	-	50.3
CCOc1ccccc1-n1c(N)c(C(N)=O)sc1=S	-	-	-	-	32	-
NC(=S)N/N=C/c1ncc(C(F)(F)F)cc1Cl	-	-	.	-	46	-
Cc1ccc(-c2c(C)sc3nc[nH]c(=O)c23)cc1C	-	-	-	-	-	53
CCC1CCc2c(sc3ncnc(N4CCOCC4)c23)C1 (stereo unspecified)	-	120	-	-	-	-
CCCC(C)Sc1nc2c([nH]1)c(=S)n(C)c(=O)n2C (stereo unspecified)	.	-	-	.	35	.
N#Cc1ncc(-c2ccc3c(c2)OCCOCCOCCOCCOCCO3)nc1C#N	-	-	-	44	-	-
COc1ccc(Cl)cc1-n1c(N)c(C(N)=O)sc1=S	-	-	.	-	37	-
O=[N+]([O-])c1cccc(N/N=C/c2cc([N+](=O)[O-])ccc2O)c1	-	-	-	-	-	-
C=C1C(=O)O[C@@H]2C[C@@H](C)[C@@H]3C=CC(=O)[C@@]3(C)[C@@H](OC(=O)CC(=O)O[C@H]3[C@@H]4C(=C)C(=O)O[C@@H]4C[C@@H](C)[C@@H]4C=CC(=O)[C@]43C)[C@H]12	.	-	-	33	-	-
C=CCN1CC(COCCCC)Oc2ccc(Cl)cc2S1(=O)=O (stereo unspecified)	.	.	-	.	.	.
COCCNC(=O)C1CCCN(C(=O)COCc2ccccc2)CC1 (stereo unspecified)	.	-	-	.	-	.
O=C1CCCC2=C1C(c1ccc(O)cc1)c1c(ccc3ccccc13)N2 (stereo unspecified)	-	160.3	-	-	-	-
COc1ccc(CNC(=O)N(C)C[C@@H]2OCc3ccccc3-c3c(n(C)c4ccccc34)C(=O)N([C@@H](C)CO)C[C@@H]2C)cc1	.	.	-	.	.	.
COCCNS(=O)(=O)c1ccc(Cl)c(C(=O)NC2CCN(Cc3ccccc3)CC2)c1	-	-	-	.	-	-
Cc1nc(CC(=O)c2ccc(O)cc2O)cs1	-	-	-	-	33	-
COc1ccc(/C=N/Nc2ccc(C(=O)O)cc2)cc1Br	-	-	-	-	-	-
O=C1/C(=C\c2ccc(O)c(O)c2)SC(=S)N1Cc1ccccc1	-	-	-	-	-	-
CC1(CC(=O)N/N=C/c2ccc(-c3ccc(C(=O)O)cc3)o2)OCCO1	-	-	-	-	59.6	-
O=Cc1ccc(N2CCCCCC2)cc1	-	-	-	-	34	-
CC1(C)CC(=O)C=C(c2ccc(-c3ccccc3)cc2)C1	.	-	-	.	-	.
SMILES	SARS 3CLpro inh	Mtb FBA inh	CCHF vOTU inh	RecA intein inh	GDH-TPI inh	DUSP3 inh
COc1ccc(Nc2c3ccccc3nc3ccccc23)cc1	-	-	-	-	-	-
CN(C)c1cc(NC(=O)CN2CCCC2)c2ccccc2n1	-	-	-	.	-	-
O=C(O)c1[nH]c(-c2ccccc2)c2c1C(=O)N(C1CC1)C2=O	.	-	-	.	.	.
COc1ccc(/C=N/Nc2ccc(C(=O)O)cc2)cc1OC	-	-	-	-	47	-
CC(C(=O)NCCc1ccc(Cl)cc1)n1c(=O)c2cccn2c2cccnc21 (stereo unspecified)	-	-	-	-	-	-
N#Cc1ccc(CSc2nnc(-c3cnccn3)o2)cc1	-	-	-	-	-	-
Cc1c(OC(C(=O)O)c2ccccc2)ccc2c1oc(=O)c1ccccc12 (stereo unspecified)	-	139	-	-	-	-
Cc1cc(C)c2cc(C#N)c(NCCNC(=O)c3ccncc3)nc2c1	.	.	-	.	.	.
COCc1cc(N2CCN(C(=O)OC(C)(C)C)C[C@H]2C)ccc1Br	.	.	-	.	.	.
CC(=O)Nc1cccc(-c2nc3ccccc3s2)c1	-	-	-	-	-	-
NC(=O)c1cc2c3ccccc3ccn2c1-c1ccccc1	-	-	-	-	-	64
Cc1c(C#N)c(=O)oc2ccc3ccccc3c12	-	115	-	-	-	-
Cc1ccc2nc(-c3ccc(NS(=O)(=O)c4ccccc4)cc3)sc2c1	-	+	-	-	-	-
CN(C)C1CN(Cc2cn(Cc3ccc(F)cc3)nn2)S(=O)(=O)C1 (stereo unspecified)	.	.	-	.	.	.
Cc1cccc(N(CC(=O)NC(C)C)C(=O)CCC(=O)Nc2nccs2)c1	-	-	-	-	-	-
CN1CCN(NC(=O)/C=C/c2cccc([N+](=O)[O-])c2)CC1	-	-	-	-	-	-
CCN(CC)CCOC(=O)/C=C/c1ccccc1	-	-	-	-	-	-
Cc1ccccc1NC(=S)N/N=C/c1ccc(O)cc1O	-	-	-	-	56	-
CCOC(=O)C(CC(=O)O)=C(c1ccccc1)c1ccccc1	-	-	-	-	-	-
CCOC(=O)[C@]12CCC=C1N(Cc1cccc3ccccc13)C(=O)[C@H](CC(=O)NCCCOC)C2	.	.	-	.	.	.
CS(=O)(=O)N1CCc2cc(C(=O)N3CCN(c4cccc(Cl)c4)CC3)ccc21	-	-	-	-	-	-
COc1ccccc1CNC(=O)CCc1c(C)nc2cc(-c3ccccc3OC)nn2c1C	-	-	-	-	-	-
C#CCN(C(=O)c1ccc(OC2CCN(C(=O)CCOC)CC2)cc1)C1CCCCC1	-	-	-	-	-	53
CC1CCCCN1Cc1c(O)ccc2c(=O)c(-c3nc4ccccc4s3)coc12 (stereo unspecified)	-	-	-	-	-	-
N=C1C(c2nc3ccccc3[nH]2)=C(O)CN1NC(=O)COc1cccc(F)c1	-	.	.	-	.	-
SMILES	SARS 3CLpro inh	Mtb FBA inh	CCHF vOTU inh	RecA intein inh	GDH-TPI inh	DUSP3 inh
O=c1nc2s/c(=C\c3ccc(-c4ccccc4[N+](=O)[O-])o3)c(=O)n2nc1-c1ccccc1	-	-	-	64	-	-
O=C(Nc1ccc(O)cc1)/C(=C\c1cccs1)NC(=O)c1ccccc1	-	-	-	-	-	-
COc1ccc(Br)c(C(=O)NC2CCCC2)c1	-	-	-	-	-	-
CCOP(=O)(OCC)c1nc(Cc2ccccc2)oc1NCc1ccccc1	-	-	-	-	-	-
N#Cc1c(N)n(CCc2ccc(F)cc2)c2nc3ccccc3nc12	-	151	-	-	-	-
COc1ccc(OC)c(S(=O)(=O)N2CCN(C(=O)CCc3ccccc3)CC2)c1	-	-	-	-	-	-
CCN1CCN(c2cc3c(cc2F)c(=O)c(C(=O)O)cn3C2CC2)CC1	-	-	-	-	-	-
CCCc1cc(=O)oc2c(C)c(OCC(=O)NCCCN3CCOCC3)ccc12	-	-	-	-	-	53

Compound activity: PubChem, several laboratories
